Bioassay records from PubChem BioAssay.
Rows were chosen to be rich in hits. Some 0.93% of all compounds tested hit in one or more screens of this group.
HEK293 tox = cytotoxicity in counter-screen for GLP-1R inverse agonists; HEK293 cAMP-luciferase reporter cells, luminescence, 24 h; Potency, µM (doses to about 38.3 µM), hits mostly inhibitors; 410,000 tested, 0.13% active;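 also: loss of luciferase light is scored as toxicity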
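Compound-treated cells are incubated 24 hr at 37 deg C under 5% CO2 after a 12 hour attachment period, then luciferase detection reagent is added and luminescence is measured following 12 min at room temperature; lowered signal indicates toxicity.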
TRPML1 blocker = blocks the human TRPML1 channel; Q9GZU1; TRPML1-inducible cells, Ca2+ dye fluorescence, FDSS; active compounds read low; inhibition of EC80 agonist-evoked calcium signal; activity change, negative = inhibition, % (concentration not given with the values); 390,000 tested, 0.02% active; AID 624415; in the data active = activity change below about -50%; inconclusive = between about -30% and that limit;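 also: stimulus is agonist 54-4 at its EC80 concentration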
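Tet-induced TRPML1-DL cells loaded with Ca8 no-wash calcium dye were read kinetically on FDSS. Compound addition was followed by EC80 agonist 54-4 (4 uM final); inhibition was read over 110 s.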
TRHR enhancer = TRH receptor (human) allosteric enhancement | TRHR cells, fluo-8 calcium fluorescence, EC20 TRH enhancement | 360,000 tested, 0.66% active | enhancement, % at 2 µM | P34981; in the data active = enhancement above about 30%
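TRHR-expressing cells loaded with fluo-8 calcium dye were read kinetically (ex 480/em 530) during compound addition, then stimulated with an EC20 of TRH (10 nM final). Enhancement of the Gq-mediated intracellular calcium response was scored.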
TRHR ag = TRH receptor (human) agonism | P34981 | TRHR cells, calcium flux fluo-8, FDSS agonist mode | activation, % at 2 µM | 360,000 tested, 0.18% active | AID 493084; in the data active = activation above about 30%
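TRHR-expressing cells, plated overnight in medium with 10% serum, were loaded with fluo-8 calcium dye at room temperature. After a 10 s baseline, library compound was pin-added and calcium release was recorded kinetically (ex 480/em 530) as agonist response.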
PTHR1 agonist = agonists of human PTHR1 parathyroid hormone receptor | Q03431 | HEK293 GP2 PTHR1 cells, GloSensor cAMP luminescence, 1 h | Potency, µM (highest dose often 115 µM), most hits filed as activators | 410,000 tested, 0.075% active | AID 743266; also: nearly all actives have a fitted effect of over 55% in size
Target sequence (Q03431 whole entry, looked up): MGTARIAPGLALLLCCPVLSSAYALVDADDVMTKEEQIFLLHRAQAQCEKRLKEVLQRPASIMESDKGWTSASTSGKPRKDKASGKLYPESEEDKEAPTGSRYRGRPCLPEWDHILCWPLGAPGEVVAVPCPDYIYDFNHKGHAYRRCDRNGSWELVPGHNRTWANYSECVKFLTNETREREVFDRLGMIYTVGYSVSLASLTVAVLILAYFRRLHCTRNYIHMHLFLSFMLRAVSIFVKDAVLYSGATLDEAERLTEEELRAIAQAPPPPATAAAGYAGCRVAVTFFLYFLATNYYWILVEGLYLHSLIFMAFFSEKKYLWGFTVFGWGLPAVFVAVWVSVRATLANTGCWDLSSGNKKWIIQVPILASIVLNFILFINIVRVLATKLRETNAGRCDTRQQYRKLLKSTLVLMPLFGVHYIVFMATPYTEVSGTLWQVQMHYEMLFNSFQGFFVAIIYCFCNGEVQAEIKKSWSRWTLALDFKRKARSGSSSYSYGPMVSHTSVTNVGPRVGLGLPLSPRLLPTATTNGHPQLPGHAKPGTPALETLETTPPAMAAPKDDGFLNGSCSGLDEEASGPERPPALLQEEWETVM
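HEK-293-derived GP2 cells expressing PTHR1 and a GloSensor cAMP reporter, 3,000/well, plated overnight, given luciferin plus IBMX (each 0.5 mM as added) for 1 h at 37 °C, then compound for 1 h at 37 °C. Luminescence was read after 15 min at room temperature.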
TRPML1 ag = human mucolipin-1 channel agonism. activation, % (concentration not given with the values). 410,000 tested, 0.12% active. Q9GZU1. AID 624414. TRPML1-expressing cells, Ca2+ dye fluorescence, FDSS; in the data active = activation above about 50%; inconclusive = mostly about 30% to 49%
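Calcium fluorescence on an FDSS kinetic reader gave the read-out. Tet-induced TRPML1-DL cells were plated overnight, dye-loaded (Ca8 with quencher, 45-90 min, room temperature, dark), then read 110 s after compound addition, and again 110 s after 4uM final 54-4 (EC80).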
A number is an active result; 0 = inactive; ? = inconclusive; - = no result given; [ ] = another dose, or the depositor's remark. Unless noted, calls follow the shape of the dose curve; as a rule, active = well fitted curve in the direction sought with a large enough effect; inconclusive = small, poorly fitted or top-dose-only effect, or another doubt; inactive = no such curve, though single readings can be large; an effect the other way counts as inactive or inconclusive.

SMILES	HEK293 tox	TRPML1 blocker	TRHR enhancer	TRHR ag	PTHR1 agonist	TRPML1 ag
CC(C)Oc1ccc(Br)cc1/C=N\NC(N)=S	2.51µM	0	0	0	0	0
CCOC(=O)C1CCN(C(=O)COC(=O)c2cccc(F)c2)CC1	0	0	36.1	0	0	0
Cc1cccc(-n2ncc(C(=O)N3CCN(C4CCCCC4)CC3)c2C2CCN(C(=O)OC(C)(C)C)CC2)c1	0	?	0	0	0	91
CC(C)(CNC(=O)c1ccc(S(=O)(=O)Nc2cccc(C(F)(F)F)c2)cc1)N1CCOCC1	0	0	34.8	0	0	0
Cc1ccc(S/C(=N/S(=O)(=O)c2ccc(Cl)cc2)c2ccccc2)cc1	-	-	-	-	-	0
O=C(Nc1nnc(-c2ccc(Cl)cc2)o1)c1nc2ccccc2s1	0	0	0	0	0	86.7
CC(C)(C)OC(=O)N1CCC(c2c(C(=O)N3CCC(c4ccccc4)C3)cnn2-c2cccc(Cl)c2)CC1 (centres undefined)	0	0	0	0	0	57
Cc1ccc(-c2ocnc2C(=O)Nc2ccccc2NC(=O)c2ccccn2)cc1	1.12µM	0	0	0	0	0
CCC1(C)CC(=O)c2c(ccc3oc(C(=O)NCc4ccccc4)c(C)c23)O1 (centres undefined)	0	0	0	0	0	50
Cc1ccc2oc(=O)n(CC(=O)OCCC(C)C)c2c1	0	0	35.2	0	0	0
O=C(O)c1sc2cc(C(F)(F)F)cnc2c1-c1ccccn1	0	0	0	0	0	0
COc1ccc(/C(C)=N/NC(=S)Nc2cc(C)ccc2C)cc1	3.55µM	0	0	0	?	0
C/C(=N\NC(=O)CCCNc1ccc(C)cc1)c1ccccn1	?	0	32.1	0	0	0
COc1ccc(C(=O)/C=C2/C(=O)Nc3ccccc32)cc1	?	0	0	0	0	0
Cc1nn(C)cc1C(C)Nc1nc2nonc2nc1N1CCCCC1 (centres undefined)	0	0	33	0	0	0
CCOc1ccc(C2CC(=O)NC(NC(=O)c3ccc(C)cc3)=N2)cc1 (centres undefined)	0	0	35	0	0	0
O=C1/C(=C\c2c(NCCOCCO)nc3ccccn3c2=O)SC(=S)N1Cc1ccco1	?	0	0	32.8	0	0
Cc1ccc(Sc2cc(C)nc(-c3ccccn3)n2)cc1	?	0	32	0	0	0
Cn1nc(-c2ccccc2)c2nc3ccccc3nc21	0	0	0	55	0	0
CC1CCN(C(=S)NC(=O)c2cccc([N+](=O)[O-])c2)CC1	0	0	0	0	0	0
Cc1nccc(-c2cc(-c3ccc(Cl)cc3Cl)no2)n1	0	0	32.8	0	0	0
COc1ccc(NS(=O)(=O)c2ccc3[nH]c(=O)[nH]c3c2)cc1OC	0	0	32	0	0	0
CCCC(=O)c1c[nH]c(C(=O)N2CCOCC2)c1	0	0	36	0	0	0
COc1cc(/C=C/c2sc3ccccc3[n+]2CCCS(=O)(=O)[O-])ccc1O	10µM	0	0	0	0	0
COC(=O)c1c(C)cccc1C1CN=NC12Cc1ccccc1C2=O (centres undefined)	0	0	-	-	0	113
SMILES	HEK293 tox	TRPML1 blocker	TRHR enhancer	TRHR ag	PTHR1 agonist	TRPML1 ag
CCN(CC)c1ccc(/C=C2/C(=O)c3ccc(C(=O)O)cc3C2=O)cc1	0	0	41.3	187.8	0	65.3
Cc1ccc(NS(=O)(=O)c2cccc(C(=O)NCC(c3cccs3)N(C)C)c2)cc1 (centres undefined)	0	0	0	0	0	0
O=C(C[n+]1cccc2cccc(O)c21)c1ccc(Br)cc1	-	-	-	-	-	0
N#Cc1nc(N(c2ccccc2)c2ccccc2)nc(-n2cccc2)n1	-	-	-	-	-	0
CCC[N+](C)(C)c1ccc(/C=C/c2ccnc3ccccc23)cc1	-	-	-	-	-	0
COc1ccccc1C(=O)NNC1=C(C(=O)C(F)(F)F)CCC1	0	0	0	0	0	0
O=[N+]([O-])c1ccc(/C=C2\C=C(C(O)c3ccc([N+](=O)[O-])cc3)c3ccccc32)cc1 (centres undefined)	-	-	-	-	-	0
FC(F)(F)c1nc(N2CCCC2)ncc1-c1nnnn1-c1ccccc1	0	0	0	0	0	52.0
CC(C)CCN1C(Nc2ccccc2)=NC[C@@H]1CC(C)C	0	0	0	0	0	0
CC(C)C[C@H]1CN=C(Nc2ccccc2)N1CCc1cccc(F)c1	?	0	-	-	0	80
O=C(Nc1ccc(CN2CCOCC2)cc1)c1ccc(Cl)cc1	0	0	0	0	0	0
O=C(O)C1CCCC1	-	-	-	-	-	0
Cc1ccc(N2CC(=O)N(NC(=O)c3sc4nc(C)cc(C)c4c3N)CC2=O)cc1	0	0	37.5	0	0	0
COC(=O)c1sc2cc(C(F)(F)F)cnc2c1-c1ccccn1	?	0	31	0	0	0
Cc1ccc(SCc2[nH]nc3c2C2(C(=O)Nc4ccc(F)cc42)C(C#N)=C(N)O3)cc1 (centres undefined)	0	0	0	0	0	0
CC(=O)NC1=CC(=O)c2nonc2C1=O	-	-	-	-	-	0
Cc1ccc(-c2nnc(-n3nc(C)cc3C)c3ccccc23)cc1	0	0	30	0	0	0
CC1Cc2ccccc2C[N+]1(C)CC(=O)c1ccc(I)cc1 (centres undefined)	-	-	-	-	-	0
COc1ccc(C2CC(c3cccs3)=NN2c2ccc(C=O)cc2)cc1 (centres undefined)	0	0	0	40	0	?
Cc1ccc(C)c(S(=O)(=O)Nc2nc3ccc(S(N)(=O)=O)cc3s2)c1	0[7.66 µM]	0	40.7	0	0	0
CNc1ccc(C=C2C=CC=C2)cc1	-	-	-	-	-	0
COc1ccc(/C=N/NC(=O)c2cc[n+]([O-])cc2)cc1	0	0	0	0	0	0
O=C(Nc1ccc(Br)cc1F)c1cnn2c1NC(=C1CC1)C=C2C(F)F	-	-	-	-	-	0
O=C(NCCN1CCCCC1)Nc1ccccc1F	0	0	0	0	0	0
CCN1C(=S)SC(=O)C1=C1C=C(C)N(Cc2ccco2)C(C)=C1	?	0	0	0	0	59
CC1(C)Cc2c(C#N)c(NCc3ccco3)nc(-c3ccco3)c2CO1	0	0	37.1	0	0	0
CN(Cc1ccccc1Cl)C(=O)C1CC(=O)N(c2ccc3c(c2)OCCO3)C1 (centres undefined)	0	0	0	0	0	0
Cc1ccc(-n2ncc(C(=O)N3CCN(Cc4ccccc4)CC3)c2C2CCN(C(=O)OC(C)(C)C)CC2)cc1	0	0	0	0	0	0
